Screening results as filed in PubChem BioAssay.
In the library only some 4.2% were active in any assay of this set; here they are far more common.
Wnt act: activators of Wnt/beta-catenin signaling | Wnt/beta-catenin reporter cell assay, activator, plate reader | activation, % at 9.35 µM | actives 1.2% (n = 300,000); in the data active = activation above about 30%, passing the limit was not always enough; inconclusive = no clear call, values can overlap the other calls;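 also: 0% = neutral control wells and 100% = positive control wells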
esBAF inh: blocks esBAF chromatin remodeling in mouse ES cells; AID 602393; Bmi1-luciferase knock-in reporter, 24 h; 100% = twice the neutral-well signal; reporter increase, % at 12.5 µM; actives 2% (n = 350,000); in the data active = activation above about 40%; inconclusive = no clear call, values can overlap the other calls;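 also: 0% = median of the plate's neutral control wells and 100% = double that signal; a rise in the Bmi1 reporter signal indicates esBAF inhibition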
AHR act: activators of human aryl hydrocarbon receptor; activation, % at 5 µM; P35869; AHR-responsive luciferase reporter cells, luminescence; actives 2.5% (n = 320,000); AID 2796; in the data active = activation above about 47%;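 also: 0% = vehicle wells and 100% = reference agonist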
Target sequence (P35869 whole entry, looked up): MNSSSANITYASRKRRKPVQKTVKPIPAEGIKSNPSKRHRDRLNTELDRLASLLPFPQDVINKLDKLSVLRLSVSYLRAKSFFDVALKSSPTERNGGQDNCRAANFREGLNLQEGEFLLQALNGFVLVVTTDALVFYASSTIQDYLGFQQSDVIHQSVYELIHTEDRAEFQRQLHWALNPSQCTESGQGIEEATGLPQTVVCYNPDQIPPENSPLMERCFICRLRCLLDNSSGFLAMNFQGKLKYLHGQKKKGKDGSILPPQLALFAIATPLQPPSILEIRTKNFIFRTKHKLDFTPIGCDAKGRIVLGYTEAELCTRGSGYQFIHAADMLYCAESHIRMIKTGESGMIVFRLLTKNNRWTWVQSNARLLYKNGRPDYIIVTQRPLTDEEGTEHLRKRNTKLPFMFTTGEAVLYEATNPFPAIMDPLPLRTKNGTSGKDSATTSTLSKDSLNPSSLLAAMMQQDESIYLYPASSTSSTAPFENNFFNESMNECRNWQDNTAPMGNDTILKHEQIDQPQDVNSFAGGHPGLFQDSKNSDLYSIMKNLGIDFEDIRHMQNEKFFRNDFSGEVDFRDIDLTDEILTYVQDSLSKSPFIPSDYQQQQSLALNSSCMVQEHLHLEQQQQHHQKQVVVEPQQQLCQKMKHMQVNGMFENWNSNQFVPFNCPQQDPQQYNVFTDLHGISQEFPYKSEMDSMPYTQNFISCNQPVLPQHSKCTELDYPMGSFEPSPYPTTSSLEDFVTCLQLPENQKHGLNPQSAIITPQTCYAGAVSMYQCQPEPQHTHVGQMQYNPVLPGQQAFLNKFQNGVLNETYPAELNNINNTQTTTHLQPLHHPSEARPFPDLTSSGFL
MITF TRPM1 HTS: activators of MITF-driven TRPM1 promoter activity in SK-MEL-5 cells; activation, % at 12.5 µM; actives 0.75% (n = 300,000); SK-MEL-5 TRPM1-promoter luciferase, 24 h; % of positive control, neutral wells = 0;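 active = mean activation of at least 80% with every replicate also reaching 80%; inconclusive = mean reaches 80% but some replicate falls short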;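 also: 0% = neutral control wells and 100% = parthenolide positive control wells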
FXN GAA850 act: activators of GAA850 frataxin (FXN) promoter | HEK293 lucGAA850 FXN promoter luciferase reporter, 24 h; percent of 10 µM SAHA response | activation, % at 6 µM | actives 0.56% (n = 360,000) | AID 540364;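 active = activation above the average of all compounds screened plus 3 SD, cutoff fixed separately per campaign, cut at about 7.5% in these data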;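 also: 0% = DMSO wells and 100% = 10 µM SAHA wells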
* = called active by the depositor; ? = inconclusive; . = no result shown.

SMILES	Wnt act	esBAF inh	AHR act	MITF TRPM1 HTS	FXN GAA850 act
COC(=O)CCC(=O)c1oc2ccc(Br)cc2c1N	.	11	1	90*	5
CCOc1ccccc1OCC(=O)Nc1nc2ccccc2[nH]1	1	.	2	11	2
CO[C@H]1CN(C)C(=O)c2cc(NS(=O)(=O)c3cn(C)cn3)ccc2OC[C@H](C)N(C)C[C@@H]1C	.	-4	.	.	.
Cc1ccc2nc3n(c(=O)c2c1)CCCCC3	18	31	2	44	0
CCCCc1c(C)c2ccc(OCC(C)=O)cc2oc1=O	4	63*	17	78	1
Oc1ccc(-c2cc(-c3ccc(O)cc3)nc(-c3ccccc3)n2)cc1	2	5	2	5	2
C[C@@H]1CN([C@@H](C)CO)C(=O)c2cc(NC(=O)CCCN(C)C)ccc2O[C@H]1CN(C)Cc1ccc(-c2ccccc2)cc1	.	-7	.	.	.
S=C(NCC1CCCO1)Nc1ccc(Cl)cc1Cl (stereo not drawn)	?	49*	4	10	5
CCCCc1nnc(NC(=O)c2ccc3c(=O)n4c(nc3c2)CCC4)s1	-1	1	2	11	1
CCCNC(=O)N1[C@H](C#N)[C@H](c2ccc(-c3cccnc3)cc2)[C@H]1CO	.	-2	.	.	.
FC(F)(F)c1ccc(-n2cnc3ccccc32)nc1	1	5	65*	.	3
Cc1nc2cc(-c3sccc3-n3cccc3)nn2c(C)c1C	.	12	69*	4	5
Cc1ccccc1OCC(=O)OCC(=O)Nc1ccc2c(c1)OCO2	1	-4	0	-3	-1
Cc1csc(NC(=O)c2ccccc2)n1	14	37	3	.	4
O=c1c2c3c(sc2nc2n1CCCC2)CCCCC3	.	.	8	39	2
C[C@@H]1CN([C@@H](C)CO)C(=O)c2cc(NS(=O)(=O)c3cccs3)ccc2O[C@@H](C)CCCCO[C@@H]1CN(C)C(=O)Nc1ccccc1	.	-9	.	.	.
Cc1ccc2nc3ccc(N4CCCCCCC4)nn3c(=O)c2c1	29	60*	-3	.	1
COc1ccccc1N=c1sc2ccccc2n1C	1	12	20	7	0
COCC(=O)Nc1nc(-c2ccccc2)ns1	.	22	47*	15	2
Cc1noc(C)c1S(=O)(=O)N(C)C[C@@H]1Oc2ccc(N(C)C)cc2CC(=O)N([C@@H](C)CO)C[C@H]1C	.	-5	.	.	.
CC(=O)NCc1ccc(-c2csc(-c3cccs3)n2)cc1	20	53*	-5	55	3
CN(CCc1ccccn1)S(=O)(=O)c1ccccc1F	-5	-5	-3	.	1
C[C@H](CO)N1C[C@H](C)[C@@H](CN(C)C(=O)Nc2ccc3c(c2)OCO3)Oc2ccc(NC(=O)Cn3cnnn3)cc2CC1=O	.	4	.	.	.
COc1ccc2c(c1)C1=NN(/C(C)=C/C(C)=O)C(c3cccc(F)c3)C1CC2 (stereo not drawn)	2	0	97*	-4	3
CCc1ccc2nc(N3C(=O)C(O)=C(C(=O)c4ccco4)C3c3cccs3)sc2c1 (stereo not drawn)	.	29	11	61	3
SMILES	Wnt act	esBAF inh	AHR act	MITF TRPM1 HTS	FXN GAA850 act
O=C(CCCc1ccccc1)NC12CC3CC(CC(C3)C1)C2	0	54*	5	102*	7
Cn1c2ccccc2c2n[nH]c(=S)nc21	2	-4	75*	-27	3
CC(=O)c1cccc(NC(=O)Nc2ccc3c(c2)OCO3)c1	3	52*	.	119*	2
COc1cccc(/C=N\NC(=O)c2sc(N)nc2C)c1OC	.	8	60*	36	0
O=c1c2ccccc2ncn1-c1cccc(Cl)c1	.	2	5	7	-2
COc1ccc(NC(=O)Nc2ccc3c(c2)C(=O)N([C@H](C)CO)C[C@@H](C)[C@H](CN(C)C)OCCCC[C@@H](C)O3)cc1	.	-7	.	.	.
COc1ccc(-c2nc3c(C)cc(Br)cn3c2Cc2cccc(F)c2)cc1OC	-1	-2	.	.	.
O=C(NC1CCCCCC1)C(=O)NC1CC1	1	9	1	.	-1
Cc1ccc(C(=O)c2coc3ccc(O)c(Cl)c23)cc1	67*	68*	12	.	2
COc1ccc(-c2cnc3c(c2)C(=O)N([C@@H](C)CO)C[C@@H](C)[C@@H](CN(C)C(=O)CN(C)C)O3)cc1	.	7	.	.	.
CC(=O)c1sc(NC(=O)c2ccc3c(c2)OCO3)nc1C	39*	23	24	114*	4
COCC(=O)N1C[C@@H](C)[C@H](OC)CN(C)C(=O)c2cc(NC(=O)c3ccccc3)ccc2OC[C@@H]1C	.	-1	.	.	.
CC1CCN(c2nc3nonc3nc2Nc2ccc(F)cc2)CC1	-2	-6	50*	-2	0
Clc1ccccc1CN1CCN(/N=C/C=C\c2ccco2)CC1	4	.	-1	25	4
CCOC(=O)c1sc(NC(=O)C2CCC2)cc1C	37*	50*	6	44	4
COc1cc(N2CCCC2)c(OC)cc1/C=C(/C#N)c1cccc(F)c1	.	-5	69*	13	-1
CN=C1S/C(=C\c2ccc(O)c(Br)c2)C(=O)N1C	9	23	-2	-5	4
Cc1noc(C)c1S(=O)(=O)N(C)C[C@@H]1Oc2ccc(NC(=O)Nc3ccc(C(F)(F)F)cc3)cc2CC(=O)N([C@@H](C)CO)C[C@H]1C	.	-2	.	.	.
C=CCNc1oc(-c2ccc(OCC)cc2)nc1C#N	5	34	4	35	4
Cc1ccc(/C(N)=N/OC(=O)Cc2cccs2)cc1	.	55*	-5	111*	2
COC(=O)c1ccc(C(=O)OC)c(NC2=NS(=O)(=O)c3ccccc32)c1	.	6	1	2	-1
Cc1cc(OCC(=O)NC(C)(C)C)ccc1Cl	7	62*	2	74	5
Oc1cccc(Nc2nc(NCC3CCCO3)c3ccccc3n2)c1 (stereo not drawn)	-6	0	79*	14	1
COc1ccc(-c2ccc3c(c2)O[C@H](CN(C)C)[C@H](C)CN([C@@H](C)CO)S3(=O)=O)cc1	.	-1	.	.	.
Cc1cc(Nc2ccccc2)n(C(=O)c2ccc(Cl)cc2)n1	.	53*	14	14	5
SMILES	Wnt act	esBAF inh	AHR act	MITF TRPM1 HTS	FXN GAA850 act
c1ccc(-c2onc3cc4c(cc23)OCCO4)cc1	.	68*	2	106*	4
Cc1ccc(-c2cn3cccnc3n2)cc1	?	36	0	84*	4
COc1ccccc1N1CCN(S(=O)(=O)c2cn(C)c(=O)n(C)c2=O)CC1	3	-1	65*	-1	1
CCOc1cccc(OCCOc2ccccc2[N+](=O)[O-])c1	.	80*	5	?	3
CCCCCC[n+]1c(-c2ccccc2)csc1Nc1ccccc1	-4	.	2	-10	2
Cc1ccc2ncnc(Nc3ccc(C)c(C)c3)c2c1	2	5	50*	-1	-3
O=C(NC(=S)NNC(=O)c1cccs1)c1ccccc1	6	13	52*	-30	3
